Reference: PubChem BioAssay (EPA / NIEHS)
Inconclusive results are not listed. The source holds several records for some structures; these can differ, active in one and inactive in another. Calls of active or inactive are those of the source. How the source made its calls, unless noted: active means hit-call score of the fitted dose curve at least 0.9, where 1 is the maximum; inactive means score below 0.9.

Key:
[1] = UKN2_HCS_IMR90_cell_viability: Viability Assessment in the University of Konstanz (UKN) Leist Lab Neural Crest Cell Migration Assay in human induced IMR90 Pluripotent Stem Cells (UKN2) (AID 2284233);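 further: viability of neural crest cells differentiated from IMR90 iPSC measured by calcein-AM fluorescence imaging; cells exposed to compound for 24 h after a 24 h migration phase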
Procedure, shortened: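 cMINC format, iPSC-derived neural crest (IMR90); 24 h migration (EGF/FGF, N2-S), then 24 h toxicant. Calcein-AM/H-33342 stain 30 min; fluorescence intensity by HCS; DMSO-normalised, bidirectional fitting.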

[2] = CCTE_Mundy_HCI_hNP1_Casp3_7: CCTE's Caspase-Glo 3/7 Assay in human neuroprogenitor cells for Apoptosis, Mundy Lab (AID 2284240)
Procedure, shortened: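 Neuroepithelial-lineage stem cells from WA09 embryonic cells were treated with chemicals after 40–44 h of culture. Twenty-four hours later, caspase-3/7 activation was detected luminescently after a 30 min room-temperature reagent step, with DMSO as baseline.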

[3] = CCTE_Mundy_HCI_hNP1_CellTiter: CCTE's Cell Titer-Glo 2 Assay in human neuroprogenitor cells for Viability, Mundy Lab (AID 2284241; active means hit-call score of the fitted dose curve at least 0.9, where 1 is the maximum;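 on AC50: a hit is a drop in ATP luminescence versus DMSO meaning reduced viability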)
Procedure, shortened: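 Measures ATP content in human neural progenitors derived from WA09 embryonic cells. Read-out at 26.5 hours after dosing, with DMSO serving as the negative control and baseline.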

[4] = CCTE_Mundy_HCI_Cortical_Synap_Neur_Matur_NeuronCount: CCTE's Synaptogenesis and Neurite Maturation Assay in rat cortical cells for Neuron Count, Mundy Lab (AID 2284242; active means hit-call score of the fitted dose curve at least 0.9, where 1 is the maximum;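 further: neuron number from Hoechst nuclei and MAP2 staining by high-content imaging; hits reduce neuron count versus DMSO baseline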)
Procedure, shortened: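 Rat cortical cultures; AraC DIV 5; chemical dosing + media change DIV 7 to DIV 12 (288.33 h readout). Fix, Hoechst, anti-MAP2/anti-synaptophysin immunostain; HCI neuron count vs DMSO baseline.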

[5] = CCTE_Mundy_HCI_Cortical_NOG_NeuronCount: CCTE's Neurite Outgrowth Assay in rat cortical cells for Neuron Count, Mundy Lab (AID 2284236; active means hit-call score of the fitted dose curve at least 0.9, where 1 is the maximum;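 further: neurons counted by imaging betaIII-tubulin and Hoechst stained cortical cells; cells exposed to compound for about 48 hours before fixation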)
Procedure, shortened: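 Read-out: neuron number by high-content imaging of betaIII-tubulin (Alexa Fluor-488) and Hoechst-labelled rat primary cortical cells.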

[6] = CCTE_Mundy_HCI_Cortical_NOG_BPCount: CCTE's Neurite Outgrowth Assay in rat cortical cells for Branch Point Count, Mundy Lab (AID 2284237);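 on AC50: branch points counted about two days after chemical exposure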
Procedure, shortened: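 Measured 50.33 h after dosing, this morphology endpoint uses rat primary cortical cultures labelled for betaIII-tubulin. Branch points are quantified by high-content imaging, with DMSO as negative control and baseline.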

[7] = TAMU_HCS_1.5hr_SingleDonor1434_Cytotoxicity: Cytotoxicity Assessment using High-content Screening (HCS) Fluorescent Imaging for the Texas A&M University (TAMU) 1.5-hr Human Induced Pluripotent Stem Cell (iPSC)-derived Cardiotoxicity Assay (AID 2284234; active means hit-call score of the fitted dose curve at least 0.9, where 1 is the maximum)
Procedure, shortened: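 Nuclear counts from Hoechst 33342 imaging define cytotoxicity here, with EC10 (10% cell-count loss relative to DMSO) as point of departure. iPSC cardiomyocytes received 0.2-100 uM test chemical in 0.5% DMSO for 1.5 h at 37 C.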

[8] = TAMU_PeakParms_SingleDonor1434_QT: Texas A&M University (TAMU) 1.5-hr Human Induced Pluripotent Stem Cell (iPSC)-derived Cardiomyocytes Calcium (Ca+2) Flux Assay for Cardiotoxicity: QT (decay-rise ratio) (AID 2284235; active means hit-call score of the fitted dose curve at least 0.9, where 1 is the maximum)
Procedure, shortened: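 Decay/rise ratio of calcium-flux fluorescence scored after 90 min exposure (37C) of donor 1434 iPSC cardiomyocytes to 0.2–100 uM (0.5% DMSO). Beat-cessation and severe-notch points removed; POD is EC05, a 5% rise over DMSO.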

[9] = read-out: Tumor necrosis factor (Homo sapiens) (UniProt P01375); assay: BSK_BT_xTNFa: BioMAP Diversity Plus: BT Assay for Tumor necrosis factor alpha (TNF-alpha) Biomarker Activity (AID 2284230); settings: primary human B cells with PBMC
Procedure, shortened: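 Read-out: Luminex xMAP quantitation of secreted TNF-alpha from a B cell/PBMC co-culture 24 h after compound addition. Signal analysed relative to DMSO vehicle, positive fitting direction.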

[10] = read-out: Vascular cell adhesion molecule 1 (VCAM1), VCAM1 (gene 7412); assay: BSK_MyoF_VCAM1: BioMAP Diversity Plus: MyoF Assay for Vascular cell adhesion molecule 1 (VCAM1) Biomarker Activity (AID 2284231); settings: primary human lung fibroblasts
Procedure, shortened: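 MyoF system, lung fibroblasts; 24 h post-dose; VCAM-1 by ELISA; gain-of-signal fit vs DMSO baseline.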

[11] = read-out: Collagen I, COL1A1 (gene 1277); assay: BSK_MyoF_CollagenI: BioMAP Diversity Plus: MyoF Assay for Collagen I Biomarker Activity (AID 2284238); settings: primary human lung fibroblasts
Procedure, shortened: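 ELISA readout of Collagen I after 24 h chemical treatment of primary human lung fibroblast cultures; gain of signal scored relative to DMSO vehicle baseline.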

[12] = read-out: Collagen III, COL3A1 (gene 1281); assay: BSK_MyoF_CollagenIII: BioMAP Diversity Plus: MyoF Assay for Collagen III Biomarker Activity (AID 2284239); settings: primary human lung fibroblasts
Procedure, shortened: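 Lung fibroblast culture; 24 h compound exposure; collagen III by ELISA; gain-of-signal fit vs DMSO baseline.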

[13] = read-out: Interleukin 17F (IL17F), IL17F (gene 112744); assay: BSK_BT_xIL17F: BioMAP Diversity Plus: BT Assay for Interleukin 17F (IL17F) Biomarker Activity (AID 2284243); settings: primary human B cells with PBMC
Procedure, shortened: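 Secreted IL-17F, read on LumineX xMAP beads, was taken as the endpoint. Cultures combined human B cells and peripheral blood mononuclear cells, sampled 24 hours after dosing, with DMSO serving as negative control.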

[14] = read-out: Actin alpha 1 (ACTA1), ACTA1 (gene 58); assay: BSK_MyoF_ACTA1: BioMAP Diversity Plus: MyoF Assay for Actin alpha 1 (ACTA1) Biomarker Activity (AID 2284244); settings: primary human lung fibroblasts
Procedure, shortened: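 ELISA read-out of a-SMA in primary human lung fibroblast cultures, 24 h post-dosing. Activity scored in the positive direction versus DMSO baseline.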

[15] = read-out: Interleukin 2 (IL2), IL2 (gene 3558); assay: BSK_BT_xIL2: BioMAP Diversity Plus: BT Assay for Interleukin 2 (IL2) Biomarker Activity (AID 2284245); settings: primary human B cells with PBMC
Procedure, shortened: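 Readout: supernatant IL-2 via Luminex xMAP after 24 h chemical dosing of a B cell/PBMC primary human co-culture. DMSO serves as negative control and baseline; increases in signal were fitted.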

[16] = read-out: Basic fibroblast growth factor (bFGF), FGF2 (gene 2247); assay: BSK_MyoF_bFGF: BioMAP Diversity Plus: MyoF Assay for Basic fibroblast growth factor (bFGF) Biomarker Activity (AID 2284246); settings: primary human lung fibroblasts
Procedure, shortened: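 Primary human lung fibroblast culture, 24 h compound exposure; ELISA read-out of bFGF. Positive-direction fit vs DMSO baseline. Cytotoxicity: SRB stain (0.1% SRB, 10% TCA fixation, 560 nm) in parallel wells.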

[17] = read-out: Collagen IV, COL4A1 (gene 1282); assay: BSK_MyoF_CollagenIV: BioMAP Diversity Plus: MyoF Assay for Collagen IV Biomarker Activity (AID 2284247); settings: primary human lung fibroblasts
Procedure, shortened: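 ELISA read-out of Collagen IV in lung fibroblast cultures, 24 h post-dosing; gain of signal relative to DMSO vehicle baseline defines activity.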

[18] = read-out: Plasminogen activator inhibitor-1 (PAI1), SERPINE1 (gene 5054); assay: BSK_MyoF_PAI1: BioMAP Diversity Plus: MyoF Assay for Plasminogen activator inhibitor-1 (PAI1) Biomarker Activity (AID 2284256); settings: primary human lung fibroblasts;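 further: PAI-1 protein level measured by ELISA in fibroblast cultures; PAI-1 read 24 h after compound addition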
Procedure, shortened: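 MyoF lung fibroblasts, human primary; compound 24 h; PAI-1 ELISA; positive-direction fit vs DMSO baseline; parallel SRB total-protein staining for cytotoxicity.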

[19] = read-out: Interleukin-8 (IL8), CXCL8 (gene 3576); assay: BSK_MyoF_IL8: BioMAP Diversity Plus: MyoF Assay for Interleukin-8 (IL8) Biomarker Activity (AID 2284261); settings: primary human lung fibroblasts
Procedure, shortened: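 Lung fibroblasts (human primary) → chemical exposure → 24 h → IL-8 measured by ELISA. Signal increase scored versus DMSO control.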

Measured: AC50

Sequence of Tumor necrosis factor (Homo sapiens) (P01375 whole entry, looked up): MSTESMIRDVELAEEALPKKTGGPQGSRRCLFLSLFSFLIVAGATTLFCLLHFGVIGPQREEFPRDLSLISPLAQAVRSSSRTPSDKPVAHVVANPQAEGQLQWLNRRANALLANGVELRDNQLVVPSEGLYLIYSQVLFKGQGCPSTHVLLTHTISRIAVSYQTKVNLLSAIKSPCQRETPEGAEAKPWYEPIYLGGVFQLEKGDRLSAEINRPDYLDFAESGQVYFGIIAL

CCOc1cc(Oc2ccc(C(F)(F)F)cc2Cl)ccc1[N+](=O)[O-]
active: [2] 52.1 µM | [3] 18.9 µM | [4] 15 µM
inactive: [1]

COP(=S)(OC)Oc1nc(Cl)c(Cl)cc1Cl
active: [5] 15 µM | [6] 24.1 µM | [4] 25.7 µM
inactive: [2] | [3]

CCOC(=O)CC(SP(=S)(OC)OC)C(=O)OCC (centres undefined)
inactive: [2] | [3]
active: [5] 23.9 µM | [2] 84.5 µM | [3] 72.8 µM | [4] 50 µM

CCCCNC(=O)OCC#CI
inactive: [8]
active: [7] 4.75 µM

C=CC1(C)OC(=O)N(c2cc(Cl)cc(Cl)c2)C1=O (centres undefined)
inactive: [1] | [5] | [6] | [2] | [3]

COc1cnc(OC)n2nc(NS(=O)(=O)c3c(OCC(F)F)cccc3C(F)(F)F)nc12
active: [17] 0.024 µM
inactive: [9] | [10] | [11] | [12] | [13] | [14] | [15] | [16] | [18] | [19]

CNC(=O)ON=CC(C)(C)SC
inactive: [8] | [6] | [2] | [3]

CN(C)C(=S)SSC(=S)N(C)C
active: [1] 7.92 µM | [5] 0.0469 µM | [6] 0.055 µM | [2] 87.3 µM | [3] 9.92 µM | [4] 0.0653 µM

Cc1ccc(-c2c(Cl)nc(C#N)n2S(=O)(=O)N(C)C)cc1
active: [1] 0.564 µM | [5] 50 µM | [6] 78 µM | [2] 89.9 µM | [3] 85.4 µM | [4] 50 µM
